Cy5 interf NS3h: Cy5 fluorescence interference, HCV helicase counter-screen | 6% of 16,000 active | fluorescence interference ratio at 100 µM | Cy5-dT15 DNA with NS3h; actives lie on both sides; signal over control mean, under 1 quenches;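 active = compound fluorescence over control fluorescence at most 0.8, a quencher, or at least a set upper limit, an enhancer; inactive = ratio between 0.8 and the set upper limit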
NS3h inh CB: hepatitis C NS3 helicase inhibition, primary screen. NS3h Cy5-dT15 DNA binding, fluorescence polarization. inhibition, % at 100 µM. 1.6% of 16,000 active. AID 687043;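 active = inhibition above the average over every tested compound plus 3 SD, cut at about 40% in these data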
NS3h confirm: hepatitis C NS3 helicase inhibition, confirmation; 20% of 240 active; NS3h binding to Cy5-dT15 DNA, fluorescence polarization; shares compounds with NS3h inh CB; AID 720485; inhibition, % at 100 µM;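 active = percent inhibition of 50% or more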
SSB FP counter: E. coli SSB-DNA binding inhibition, NS3h counter-screen | AID 720486 | shares compounds with NS3h inh CB | 40% of 240 active | inhibition, % at 100 µM | E. coli SSB binding Cy5-dT15, fluorescence polarization;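 active = inhibition of at least 50%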;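 note: displacers lower Cy5 polarization so higher inhibition means more SSB displaced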
Target sequence (P0AGE0 whole entry, looked up): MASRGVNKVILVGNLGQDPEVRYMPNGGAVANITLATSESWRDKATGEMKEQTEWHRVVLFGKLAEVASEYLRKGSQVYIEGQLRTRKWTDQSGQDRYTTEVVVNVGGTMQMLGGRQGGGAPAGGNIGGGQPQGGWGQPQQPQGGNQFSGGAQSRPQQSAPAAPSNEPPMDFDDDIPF
Cy5 SSB interf: enhances or quenches Cy5-DNA fluorescence with E. coli SSB | shares compounds with NS3h inh CB | Cy5-dT15/E. coli SSB fluorescence interference; actives lie on both sides | fluorescence interference ratio at 100 µM | 8% of 240 active | AID 720487;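 active = fluorescence interference ratio at or above 1.2, signal boosting, or at or below 0.8, signal quenching; inactive = ratio between 0.8 and 1.2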;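 note: ratio of compound well signal to mean negative control signal so 1 means no effect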
Cy5 fluor confirm: Cy5 fluorescence interference, confirmation counter-screen | Cy5-dT15 DNA/NS3h fluorescence interference counterscreen | 44% of 240 active | shares compounds with NS3h inh CB | fluorescence interference ratio at 100 µM, hits read low;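 active = fluorescence interference ratio at or below 0.8 quencher or at or above a set limitenhancer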;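 note: ratio of compound fluorescence to mean of negative controls so 1 means no interference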
An asterisk follows results filed as active; · = no result given. A selection: hits, their analogues and other compounds. The true share with any hit is near 6.9%.

SMILES | Cy5 interf NS3h | NS3h inh CB | NS3h confirm | SSB FP counter | Cy5 SSB interf | Cy5 fluor confirm
O=C1NC(=S)N(c2ccc(Br)cc2)C(=O)/C1=C/c1ccc(O)c(Cl)c1 | 0.94 | 27 | · | · | · | ·
Fc1cccc(Cl)c1Cc1noc(-c2ccc(Br)cc2)n1 | 1 | -1 | · | · | · | ·
O=C(c1coc2ccc(O)c(CN3CCCCC3)c12)C1CC1 | 1 | 2 | · | · | · | ·
CCC(C(=O)Nc1nc2ccccc2s1)c1ccccc1 (stereo not given) | 1.1 | -6 | · | · | · | ·
COc1c(Cl)cc(C(=O)Nc2ccc(N3CCOCC3)cc2)cc1Cl | 0.93 | 4 | · | · | · | ·
COc1cccc(OCCOc2c(Cl)cc(/C=C3/SC(=S)NC3=O)cc2OC)c1 | 0.97 | 70* | 45 | 47 | 0.97 | 0.79*
CCC1=NN2C(=N)/C(=C/c3ccc(-c4cccc(C(=O)O)c4)o3)C(=O)N=C2S1 | 1 | 52* | 27 | 87* | 0.93 | 0.85
Cc1ccccc1-c1nc2ccccc2c(=O)n1/N=C\c1c[nH]c2ccccc12 | 0.89 | 23 | · | · | · | ·
Cc1ccc(C(C)C)c(OCc2nnc(NC(=O)Nc3ccccc3)s2)c1 | 1 | 1 | · | · | · | ·
CCN1C(=O)/C(=C\c2cccc(C)c2)SC1=S | 0.94 | -2 | · | · | · | ·
Cc1ccc(C=C2C(=O)NC(=S)N(c3ccccc3Cl)C2=O)o1 | 0.96 | 60* | 31 | 78* | 1 | 0.79*
C=CCNC(=O)C(=O)NCCCOC(C)C | 1.1 | 3 | · | · | · | ·
O=C1NN(c2ccccc2)C(=O)/C1=C/c1ccc([N+](=O)[O-])o1 | 0.77* | 82* | 52* | 117* | 0.86 | 0.9
O=[N+]([O-])c1ccc(NCCNCCO)c(Cl)c1 | 0.97 | 1 | · | · | · | ·
Cc1ccc([N+](=O)[O-])cc1N[C@@H]1OC[C@@H](O)[C@H](O)[C@H]1O | 1.1 | -1 | · | · | · | ·
CN1C(=O)C(=Cc2c(Cl)cccc2Cl)C(=O)N(C)C1=O | 0.99 | 42* | 31 | 16 | 0.97 | 0.9
CCOc1ccc(N(CC(=O)OC)S(=O)(=O)c2ccc(C)cc2)cc1 | 0.89 | 13 | · | · | · | ·
COc1nsnc1NS(=O)(=O)c1ccc(NC(=S)NC(=O)c2sc3cc(F)ccc3c2Cl)cc1 | 1 | 94* | 38 | 5 | 1 | 0.76*
C=CCOc1ccc(C=C2C(=O)NC(=O)NC2=O)cc1OC | 1 | 38 | · | · | · | ·
C=CCOc1ccccc1/C=C1/C(=O)ON=C1c1ccc(Cl)cc1 | 1 | 53* | 34 | 20 | 0.93 | 0.86
COC(=O)c1c(C)oc2ccc(OCc3c(F)cccc3Cl)cc12 | 0.91 | 10 | · | · | · | ·
Cc1ccc([N+](=O)[O-])cc1NC(=O)c1ccccc1C(=O)O | 1.1 | 6 | · | · | · | ·
COc1ccc(Cl)cc1NC(=O)c1nn2c(c1Cl)NC(c1cccs1)CC2C(F)(F)F (stereo not given) | 1.1 | 5 | · | · | · | ·
Cc1ccc(N2C(=O)/C(=C/c3ccccc3C)C(=O)NC2=S)cc1 | 1 | 3 | · | · | · | ·
Cc1c(Cl)cccc1-c1ccc(C(=O)Nc2ccc3c4c(cccc24)CC3)o1 | 1.1 | 11 | · | · | · | ·
SMILES | Cy5 interf NS3h | NS3h inh CB | NS3h confirm | SSB FP counter | Cy5 SSB interf | Cy5 fluor confirm
CCOc1ccccc1NC(=O)c1ccc(OC)cc1OC | 1 | 14 | · | · | · | ·
O=C1C(=Cc2ccccc2)C(=O)c2ccccc21 | 1 | 46* | 26 | -3 | 1 | 0.78*
O=C(CSCC(=O)Nc1ccccc1)NCc1ccccc1 | 1.1 | 7 | · | · | · | ·
COc1ccc(NC(=O)c2ccc(F)c3ccccc23)c(OC)c1 | 0.99 | 13 | · | · | · | ·
Cc1ccc(N2C(=O)NC(=O)/C(=C\c3ccsc3)C2=O)cc1 | 1.2* | 55* | -1 | 3 | 0.98 | 0.74*
Cc1ccc(OCC(=O)n2cnnc2N)c(Br)c1 | 1 | 3 | · | · | · | ·
O=C(Nc1nc2ccc([N+](=O)[O-])cc2s1)c1cccc(F)c1 | 0.93 | -4 | · | · | · | ·
COc1ccc(OC)c(N2C(=O)NC(=O)/C(=C/C=C/c3ccccc3)C2=O)c1 | 0.92 | 49* | 21 | 32 | 0.98 | 0.83
O=C1C2C3C=CC(CC3)C2C(=O)N1/N=C\c1ccc(I)o1 (stereo not given) | 1 | -2 | · | · | · | ·
Cc1ccc(C)n1-c1ccc(CC(=O)O)cc1 | 1.1 | 85* | 67* | 96* | 0.94 | 0.84

Screening data from PubChem.
